Active and inactive are the calls of the source. Unless noted, no rule for the calls is given here.

This is an account of results in PubChem BioAssay.

Experiment [1] relates to XIP peptide (Xip251-270) binding. Nature of the experiment: XIP fragment 251-270 binding compounds – biochemical, small-molecule microarray, fluorescence 635/667 nm, 0.1 µg/mL protein, primary screen (AID 1182). The note with it: fluorescent protein binding, 635 nm, higher = more signal, called active from +8 up or from −8 down.
The next experiment deals with XIP peptide (Xip251-270). Nature of the experiment: compounds binding XIP fragment 251-270 – biochemical, small-molecule microarray, fluorescence 635/667 nm, 0.5 µg/mL protein, primary screen (AID 1183). The note with it: fluorescence 635 nm, higher = more signal.
A short description of experiment [2]: blood-stage malaria parasite viability loss – strain 3D7, DAPI fluorescence, 100 nL, primary screen (AID 1184).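 Also: parasites grown inside human red blood cells in medium with human serum.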 The note with it: P. falciparum 3D7 growth, 3 d, higher = more signal.
Experiment [3] deals with Homeobox protein Hox-A13 (Mus musculus) (UniProt Q62424). Nature of the experiment: disruptors of Hoxa13 oligonucleotide interaction – biochemical, fluorescence polarization, labeled oligonucleotide, primary screen (AID 1185). Conditions: Hoxa13:DNA binding, 15 min, higher = more signal, called active from +8 up or from −8 down. A general note: In fluorescence polarisation assays a small probe gives low polarisation when free and higher when bound to something large.

A short description of experiment [4]: blockers of DNA damage checkpoint Chk1 activation – imaging, HeLa, hydroxyurea, phospho-Chk1 antibody, percent positive cells, primary screen (AID 1186). The note with it: hydroxyurea-induced phospho-Chk1 immunofluorescence imaging, higher = more signal.
The nature of experiment [5]: blockers of DNA damage checkpoint Chk1 activation – imaging, HeLa, hydroxyurea, phospho-Chk1 nuclear intensity, primary screen (AID 1187). The note with it: hydroxyurea-induced phospho-Chk1 immunofluorescence imaging, higher = more signal.

Sequence of Homeobox protein Hox-A13 (Mus musculus) (Q62424 whole entry, looked up): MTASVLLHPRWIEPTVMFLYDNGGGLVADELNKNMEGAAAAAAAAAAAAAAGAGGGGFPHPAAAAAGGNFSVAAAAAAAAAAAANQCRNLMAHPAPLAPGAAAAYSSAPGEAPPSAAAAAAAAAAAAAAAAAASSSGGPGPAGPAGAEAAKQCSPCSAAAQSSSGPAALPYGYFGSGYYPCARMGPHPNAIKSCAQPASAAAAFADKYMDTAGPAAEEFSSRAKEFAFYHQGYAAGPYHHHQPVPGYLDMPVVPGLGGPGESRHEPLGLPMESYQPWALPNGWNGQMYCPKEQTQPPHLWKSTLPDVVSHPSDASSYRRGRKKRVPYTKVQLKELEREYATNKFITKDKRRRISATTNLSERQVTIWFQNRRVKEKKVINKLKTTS

Turning to `O=C1O[C@H](c2ccccc2)[C@H](c2ccccc2)N2[C@H]1[C@@H](C(=O)Nc1nc3ccccc3s1)[C@]1(C(=O)Nc3ccc(C#CCCO)cc31)[C@H]2c1ccc(O)cc1`, the composite z-score in experiment [1] is 0.25 (inactive); in the experiment on XIP peptide (Xip251-270), 0.625. For the same compound, the z-score is 0.902 in experiment [2], -1.02 (inactive) in experiment [3], -0.334 (inactive) in experiment [4] and -0.376 (inactive) in experiment [5].

Regarding `C=C(/C(=C/C[C@H](OC(C)=O)c1cccc(OCCO)c1)c1cnc2ccccc2c1)C(C)C`, the composite z-score was -0.328 (inactive) in experiment [1] and -0.179 with XIP peptide (Xip251-270). Moreover, the z-score in experiment [2] was -1.28; in experiment [3], -4.29 (inactive); in experiment [4], -0.192 (inactive); in experiment [5] it was -0.139 (inactive).

On to `COC(=O)[C@@]1(Cc2ccc(OC)cc2)[C@H]2c3cc(C(=O)N(C)C)n(CCO)c3C[C@H]2CN1C(=O)c1ccccc1`, for which the composite z-score was -0.509 (inactive) in experiment [1] and -0.947 in the experiment with XIP peptide (Xip251-270). The z-score in experiment [2] was 0.302; in experiment [3] it was -4.38 (inactive); in experiment [4], 0.931 (inactive); in experiment [5], 0.524 (inactive).

With `COc1cccc(/C=C/C=O)c1`, the composite z-score is 0.421 (inactive) in experiment [1] and -0.453 in the experiment with XIP peptide (Xip251-270). Moreover, the z-score in experiment [2] was 1.1; in experiment [3], -0.396 (inactive); in experiment [4], 0.36 (inactive); in experiment [5] it was 0.769 (inactive).

As for `COCCOC(=O)N1C(=O)[C@@]2(c3ccccc31)[C@H](C(=O)N1CCN(c3ncccn3)CC1)[C@H]1C(=O)O[C@H](c3ccccc3)[C@H](c3ccccc3)N1[C@@H]2c1ccc(O)cc1`, the composite z-score is 0.43 (inactive) in experiment [1] and 0.854 in the experiment on XIP peptide (Xip251-270). The z-score is -1.55 in experiment [2], -0.883 (inactive) in experiment [3], 0.172 (inactive) in experiment [4] and 0.371 (inactive) in experiment [5].

With `COc1ccc(CN(C2=CC[C@@]3(C(N)=O)C(=O)C(Cl)=C(Cl)C(=O)[C@@]3(C#N)C2)S(=O)(=O)c2ccc(Br)cc2)cc1`, the composite z-score is 0.68 (inactive) in experiment [1] and 0.923 with XIP peptide (Xip251-270). In addition, the z-score is 0.435 in experiment [2], -6.44 (inactive) in experiment [3], -0.207 (inactive) in experiment [4] and -0.179 (inactive) in experiment [5].

For the compound `C=CCC(OC(C)=O)[C@@H]1[C@@H](N(Cc2cccc3ccccc23)C(=O)c2cccc3ccccc23)c2cc(OCCCO)ccc2N1C(=O)c1ccc(-c2ccccc2)cc1` (stereo partly specified), the composite z-score in experiment [1] was 0.71 (inactive); in the experiment on XIP peptide (Xip251-270), 0.686. The z-score was -2.37 in experiment [2], -1.52 (inactive) in experiment [3], 0.305 (inactive) in experiment [4] and 0.466 (inactive) in experiment [5].

Take `Cc1ccc(S[C@]2(C(=O)O)CC(=O)N(Cc3ccccc3Cl)[C@@H]2c2ccc(CO)cc2I)cc1`: the composite z-score in experiment [1] was -0.62 (inactive); with XIP peptide (Xip251-270), 0.261. For the same compound, the z-score in experiment [2] was 0.204; in experiment [3], -2.54 (inactive); in experiment [4], 0.0343 (inactive); in experiment [5] it was 0.0261 (inactive).

Consider `COC(=O)[C@@]1(Cc2ccccc2)[C@H]2c3cc(C(=O)N(C)C)n(CCc4ccc(O)c(OC)c4)c3C[C@H]2CN1C(=O)c1ccccc1`, for which the composite z-score in experiment [1] is 0.132 (inactive); with XIP peptide (Xip251-270), -0.358. The z-score is 0.692 in experiment [2], -0.394 (inactive) in experiment [3], 0.727 (inactive) in experiment [4] and 0.652 (inactive) in experiment [5].

`C=CCOC(=O)[C@H]1[C@@H]2C(=O)O[C@@H](c3ccccc3)[C@@H](c3ccccc3)N2[C@@H](c2ccc(OCCOC(=O)[C@H]3C[C@H]4C(=O)N[C@@H](CCCCNC(C)=O)C(=O)N4[C@H]3c3ccc(O)cc3)cc2)[C@]12C(=O)Nc1ccccc12`: the composite z-score in experiment [1] is 2.69 (inactive); in the experiment on XIP peptide (Xip251-270), 0.685. Also, the z-score in experiment [2] was -1.72; in experiment [3] it was -1.06 (inactive); in experiment [4], 0.203 (inactive); in experiment [5], 0.261 (inactive).

As for `O=C1O[C@@H](c2ccccc2)[C@@H](c2ccccc2)N2[C@@H](c3ccc(OCCO)cc3)[C@]3(C(=O)Nc4ccccc43)[C@@H](C(=O)O)[C@H]12`, the composite z-score was 0.442 (inactive) in experiment [1] and -0.105 in the experiment on XIP peptide (Xip251-270). In addition, the z-score in experiment [2] is -1.29; in experiment [3], -6.16 (inactive); in experiment [4] it was -0.33 (inactive); in experiment [5] it was -0.413 (inactive).

Turning to `O=C1NC(=O)C2C1C=CC(C(O)c1cccc3ccccc13)N2Nc1ccc(Cl)cc1Cl` (stereo unspecified), the composite z-score in experiment [1] is 1.46 (inactive); with XIP peptide (Xip251-270) it was 0.497. The z-score is -0.0879 in experiment [2], -4.57 (inactive) in experiment [3], 0.461 (inactive) in experiment [4] and 0.3 (inactive) in experiment [5].

For the compound `CCC(CC)C(O)C1C=CC2C(=O)N(c3ccccc3)C(=O)C2N1Nc1ccc(C(C)C)cc1` (stereo unspecified), the figures for the composite z-score (in experiment [1]; in the experiment with XIP peptide (Xip251-270)) were 0.0969 (inactive) and 0.586, respectively. Besides, the z-score in experiment [2] was -0.615; in experiment [3], -3.2 (inactive); in experiment [4] it was -0.681 (inactive); in experiment [5] it was -0.765 (inactive).

Consider `COC(=O)C(CC#Cc1ccc2c(c1)[C@]1(C(=O)N2)[C@H](C(=O)N2CCN(c3ncccn3)CC2)[C@H]2C(=O)O[C@H](c3ccccc3)[C@H](c3ccccc3)N2[C@@H]1c1ccc(OCCO)cc1)C(=O)OC`, for which the composite z-score in experiment [1] is 1.22 (inactive); in the experiment on XIP peptide (Xip251-270), 0.809. Moreover, the z-score is -1.97 in experiment [2], 1.63 (inactive) in experiment [3], -0.162 (inactive) in experiment [4] and -0.285 (inactive) in experiment [5].

As for `CC(=O)c1ccc(C(O)C2C=CC3C(=O)N(c4ccccc4)C(=O)C3N2Nc2ccc(C#N)cc2)cc1` (stereo unspecified), the composite z-score in experiment [1] is -0.305 (inactive); in the experiment on XIP peptide (Xip251-270), 0.441. Besides, the z-score is 0.981 in experiment [2], -4.75 (inactive) in experiment [3], 0.293 (inactive) in experiment [4] and -0.211 (inactive) in experiment [5].

For the compound `COCCOC(=O)N1C(=O)[C@@]2(c3cc(C#CC4=CCCCC4)ccc31)[C@H](C(=O)N1CCCCCCC1)[C@H]1C(=O)O[C@H](c3ccccc3)[C@H](c3ccccc3)N1[C@@H]2c1ccc(O)cc1`, the composite z-score in experiment [1] was 0.179 (inactive); in the experiment on XIP peptide (Xip251-270), 0.695. The z-score was -1.72 in experiment [2], 2.25 (inactive) in experiment [3], -0.525 (inactive) in experiment [4] and -0.932 (inactive) in experiment [5].
